# This is a sample that favours compounds with a hit; in the whole collection about 2.2% have one here.
# HepG2 tox-1: counter-screen for TGF-b inhibitors: cytotoxicity in HepG2 cells. HepG2 CAGA-GFP viability, ATP luminescence, 18 h. Potency, µM (titrated, usually from 46.1 µM), inactives show at the top dose activity change, negative = cytotoxicity, hits mostly cytotoxic. 410,000 tested, 0.76% active. AID 588856; further: potency means the concentration at half of the fitted maximal effect
#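 HepG2 CAGA-GFP cells (1000/well, DMEM with 1% FBS) received compound, then TGF-beta at 500 pg/mL final, and were incubated 18 hours at 37 degrees C. Viability was read by CellTiter-Glo luminescence. Media-only wells were set as complete cell-killing and DMSO as no toxicity.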
# LDHA inh: LDHA (human) enzyme inhibition; P00338; purified LDHA, NADH/diaphorase-resazurin fluorescence; active compounds read low; activity change, % (values are at about 110 or 230 µM); 480,000 tested, 0.15% active; AID 1347041; in the data active means activity change below about -30%; inconclusive means mostly about -25% to -30%;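 further: plate controls were DMSO wells for no effect and wells without enzyme for full effect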
#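 Remaining NADH was detected by diaphorase (0.133 mg/mL) converting 37 µM resazurin to fluorescent resorufin, read at 0 and 20 minutes. The preceding 5-minute room-temperature reaction used 2 nM LDHA, 0.2 mM sodium pyruvate and 0.06 mM NADH at pH 7.4.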
# ATXN viability: cell viability loss in ATXN counter-screen; 400,000 tested, 0.49% active; S2 cells (HEK-293 line with an ATXN2-luciferase reporter) viability, CellTiter-Fluor protease fluorescence, 24 h; Potency, µM (series often up to 56.7 µM), hits mostly cytotoxic; further: potency means the concentration at half of the fitted maximal effect; nearly all actives have a fitted effect of over 40% in size
# ATXN2 expr inh: reduces ATXN2 reporter expression in HEK-293 cells | HEK-293 ATXN2-luciferase reporter, luminescence, 24 h | 360,000 tested, 0.72% active | Potency, µM (titrated, usually from 57 µM), for the others: at the highest dose activity change, negative = inhibition, actives largely listed as inhibitors; further: potency means the concentration at half of the fitted maximal effect; on the % scale 0 is the no-effect control and ±100 the full control effect; nearly all actives have a fitted effect of over 55% in size
#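 qHTS (up to 57 uM final) was run with 24 h compound exposure of reporter cells at 37 °C. Each well was multiplexed: SteadyGlo luminescence measured ATXN2-luciferase expression after a fluorogenic Gly-Phe-AFC viability readout (25 uM final).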
# TGFb SMAD3 inh: inhibitors of TGF-b signaling | HepG2 CAGA-GFP TGF-b/SMAD3 reporter, GFP fluorescence, 18 h; TGF-beta stimulated, 500 pg/mL final | Potency, µM (series often up to 46.1 µM), for inactives: top-dose activity, negative = inhibition, usual class: inhibitors | 410,000 tested, 1.2% active; further: potency means the concentration at half of the fitted maximal effect; on the % scale 0 is the no-effect control and ±100 the full control effect; nearly all actives have a fitted effect of over 65% in size
#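 Cell-based qHTS in HEPG2 carrying a CAGA-GFP Smad reporter; compounds added before 500 pg/mL final TGF-beta, 18 h incubation at 37 degrees C, GFP fluorescence quantified per cell by imaging cytometry.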
# mIDH1 inhibitor: blocks human mutant IDH1 R132H enzyme; IDH1-R132H enzyme, NADPH consumption, diaphorase/resazurin fluorescence; 390,000 tested, 0.093% active; Potency, µM (highest dose often 76.6 µM), for inactives: at the highest dose activity change, negative = inhibition, most hits filed as inhibitors; O75874; further: potency means the concentration at half of the fitted maximal effect; on the % scale 0 is the no-effect control and ±100 the full control effect; nearly all actives have a fitted effect of over 65% in size
# Target sequence (O75874 whole entry R132H, stated change not applied): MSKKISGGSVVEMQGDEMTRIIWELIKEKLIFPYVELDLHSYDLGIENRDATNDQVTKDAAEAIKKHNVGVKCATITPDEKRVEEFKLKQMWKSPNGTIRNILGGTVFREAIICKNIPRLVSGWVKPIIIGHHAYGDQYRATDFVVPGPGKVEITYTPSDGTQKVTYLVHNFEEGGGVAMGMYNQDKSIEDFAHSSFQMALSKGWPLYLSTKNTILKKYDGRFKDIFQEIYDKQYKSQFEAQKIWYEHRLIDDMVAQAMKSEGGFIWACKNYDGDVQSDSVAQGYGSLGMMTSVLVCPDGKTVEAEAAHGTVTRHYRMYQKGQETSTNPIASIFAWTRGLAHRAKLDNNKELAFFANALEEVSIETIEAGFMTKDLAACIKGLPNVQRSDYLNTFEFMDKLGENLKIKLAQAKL
#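 IDH1-R132H (0.5 ug/mL dispensed) in pH 7.5 Tris buffer was preincubated 30 min with compound, then given a substrate mix of 0.016 mM NADPH and 2 mM alpha-KG for 80 min at room temperature; remaining NADPH was read by diaphorase/resazurin fluorescence.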
# TGFb CAGA inh: TGF-b pathway inhibition, cherry-pick retest; shares compounds with TGFb SMAD3 inh; HepG2 CAGA-GFP TGF-b reporter, GFP fluorescence, 18 h; cells stimulated with TGF-beta, 500 pg/mL; Potency, µM (highest dose often 46.1 µM), without a hit: at the highest dose activity, negative = inhibition, most hits filed as inhibitors; 1,600 tested, 63% active; further: potency means the concentration at half of the fitted maximal effect; on the % scale 0 is the no-effect control and ±100 the full control effect; nearly all actives have a fitted effect of over 65% in size
# HepG2 tox-2: counter-screen for TGF-b inhibitors: cytotoxicity in HepG2 cells. shares compounds with TGFb SMAD3 inh. HepG2 CAGA-GFP viability, ATP luminescence, 18 h; cells stimulated with TGF-beta, 500 pg/mL. Potency, µM (series often up to 46.1 µM), inactives show at the highest dose activity, negative = cytotoxicity, usual class: inhibitors. 1,600 tested, 27% active; further: potency means the concentration at half of the fitted maximal effect; on the % scale 0 is the no-effect control and ±100 the full control effect; nearly all actives have a fitted effect of over 70% in size
# TGFb CCL64 inh: TGF-b inhibition, CCL64 orthogonal assay. shares compounds with TGFb SMAD3 inh. CCL64 CAGA-GFP reporter, TGF-b stimulated, GFP fluorescence, 18 h. Potency, µM (doses to about 46.1 µM), for inactives: at the top dose activity, negative = inhibition, most hits filed as inhibitors. 1,600 tested, 41% active. AID 720536; further: potency means the concentration at half of the fitted maximal effect; nearly all actives have a fitted effect of over 65% in size
# TGFb COP inh: TGF-b inhibition validated with COP promoter. shares compounds with TGFb SMAD3 inh. Potency, µM (highest dose often 46.1 µM), without a hit: at the highest dose activity, negative = inhibition, actives largely listed as inhibitors. HepG2 COP-GFP TGF-b reporter, GFP fluorescence, 18 h; cells stimulated by added recombinant TGF-beta. 1,600 tested, 3% active; further: potency means the concentration at half of the fitted maximal effect; nearly all actives have a fitted effect of over 70% in size
# Starred values were filed as active, the others as inactive; i = inactive; ? = inconclusive; · = no result given; [ ] = dose if it differs, or a comment. Unless noted, the call rests on the fitted dose curve; in most records, active means well fitted curve in the direction sought with a large enough effect; inconclusive means small, poorly fitted or top-dose-only effect, or another doubt; inactive means no such curve, though single readings can be large; an effect the other way counts as inactive or inconclusive.
SMILES,HepG2 tox-1,LDHA inh,ATXN viability,ATXN2 expr inh,TGFb SMAD3 inh,mIDH1 inhibitor,TGFb CAGA inh,HepG2 tox-2,TGFb CCL64 inh,TGFb COP inh
COCCNc1nc(NCc2ccccc2)nc2ccsc12,-23%,-13,i,-8%,2.5µM*,·,3.7µM*,?,4.1µM*,57%
COc1cc(CN2CCC(C(=O)NC(c3ccc(F)cc3)c3ccc4ccccc4n3)CC2)cc(OC)c1 (configuration not stated),5.6µM*,-4,?,-6%,3.5µM*,·,?,15µM*,8.2µM*,?
COc1cc2nc(SCC(=O)NCCc3ccccc3)n(Cc3ccco3)c(=O)c2cc1OC,-17%,0,·,·,2%,6%,·,·,·,·
N#Cc1cccc(NC(=O)c2cc(C3CCCCN3C(=O)c3ccccn3)on2)c1 (configuration not stated),-12%,-7,i,-12%,3%,·,·,·,·,·
CCN(CC)C(=O)c1nc[nH]c1C(=O)N1CCN(c2ccccc2)CC1,4%,-10,i,8%,?,13%,-5%,3%,8%,18%
Cc1ccc(CNc2nc(NCc3ccccc3)nc3ccsc23)c(C)c1,-116%,-2,?,?,5µM*,·,?,?,15µM*,?
CC(C)(C)c1cc(C(c2cccnc2)N2CCN(CCO)CC2)cc(C(C)(C)C)c1O (configuration not stated),13µM*,9,·,?,7.9µM*,-22%,5.2µM*,15µM*,4.6µM*,?
COc1ccc(C2C(C#N)=C(N)N(Nc3ccccc3)C3=C2C(=O)CC(C)(C)C3)cc1C (configuration not stated),-1%,5,i,-23%,11µM*,-14%,21µM*,-25%,?,21%
CCc1ccccc1NC(=O)CC(c1ccc(F)cc1)N1Cc2ccccc2C1=O (configuration not stated),-23%,0,·,·,?,10%,·,·,·,·
NC1=C(Br)C(=O)c2ncccc2C1=O,2.8µM*,41,13µM*,5.3µM*,2.8µM*,15%,1.2µM*,3.3µM*,4.6µM*,4.6µM*
CC[C@@H]1C(c2ccccc2)=NN(c2ccccc2)[C@H]1C(=O)N1CCOC1=O,-20%,4,·,-12%,?,12%,-13%,0%,-2%,-10%
O=C(Nc1ccc([N+](=O)[O-])cc1)Nc1ccon1,-27%,-17,i,-12%,10µM*,0%,?,-21%,?,-17%
Cc1ccc(C)c(S(=O)(=O)Nc2ccccc2C(=O)Nc2cc(C)on2)c1,-36%,1,i,?,7.9µM*,-3%,?,?,?,22%
Cn1c(=O)c2c(ncn2Cc2ccccc2Cl)n(C)c1=O,·,-6,·,·,·,·,·,·,·,·
O=C(NCc1ccccc1)c1cc(S(=O)(=O)N2CCCCC2)ccc1N1CCOCC1,-3%,-2,i,-3%,-6%,2%,·,·,·,·
Cc1nc(Nc2nc(CSc3nc4ccccc4[nH]3)cc(=O)[nH]2)nc2ccccc12,-16%,6,?,-4%,18µM*,0%,5.2µM*,4.1µM*,6.5µM*,38%
Cn1cnc([N+](=O)[O-])c1Sc1nc(N)nc2c1ncn2C1CC(O)C(CO)O1 (configuration not stated),-39%,-6,?,-35%,4µM*,-2%,4.1µM*,?,19%,82%
Cc1onc(-c2c(Cl)cccc2Cl)c1C(=O)N(C)Cc1ccccc1,-16%,1,i,-11%,-10%,-5%,·,·,·,·
O=C(Nc1ccc(Cl)cc1)N(Cc1nc2ccccc2c(=O)[nH]1)Cc1cccs1,8%,-7,?,-20%,10µM*,-1%,21µM*,?,?,38%
CC(=O)N1c2ccc(S(=O)(=O)N3CCC(C(=O)Nc4cccc(C(F)(F)F)c4)CC3)cc2CC1C (configuration not stated),-19%,-2,i,?,11µM*,-12%,16µM*,?,-23%,-8%
COc1ccc(-c2c(C)c3ccc(O)c(CN4CCCCC4C)c3oc2=O)cc1OC (configuration not stated),-6%,4,·,-10%,-24%,6%,·,·,·,·
CCC(C)Nc1nc(N)c([N+](=O)[O-])c(Nc2ccccc2OC)n1 (configuration not stated),22%,4,?,-17%,-38%,-18%,·,·,·,·
CC1CCN(CC(=O)Nc2cccc3ncccc23)CC1,·,-2,·,·,·,·,·,·,·,·
Oc1ccc(OCc2ccccc2)cc1,·,·,?,-5%,·,·,·,·,·,·
CCCS(=O)c1ccc2nc(NC(=O)OC)[nH]c2c1 (configuration not stated),·,·,i,-12%,·,·,·,·,·,·
CC(C)(C)c1ccc(C(=O)NNC(=O)c2ccc(Cl)cc2)cc1,-3%,0,i,3%,5%,1%,·,·,·,·
CCOC(=O)c1c(-c2cccs2)csc1N,-17%,23,i,4%,?,15%,-8%,-2%,5%,0%
O=C1c2cccnc2C(=O)N1CO,13%,-6,i,-2%,1%,5%,·,·,·,·
COc1cc(OC)c(C2SCCS2)c(OC)c1,2%,0,i,0%,0%,-3%,·,·,·,·

# Compound activity from PubChem.
